In all, about 2,300 compounds went through this assay and about 55 (2%) were called active.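 Rule for the calls: active = share of green or green-and-red cells above 9 and 9% in run 1 or 4 and 3% in run 2; inactive = the rest, inconclusive results apart.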 These entries were drawn from the full list.

The nature of this assay: inducers of myeloid progenitor differentiation, confirmation, cell-based, GFP/Mac1 flow cytometry, cherry pick 01 (AID 651706).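 For differentiation response: plate controls were double positive share in DMSO wells for no effect and share in positive control wells for full effect.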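 For double positive cells: share of live cells carrying both lysozyme GFP and MAC1 staining after four days.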 To be noted: ER-HoxA9 myeloid progenitors, stronger effect = higher value; differentiation response: GFP/Mac1 double-positive flow; double positive cells: measured here: percent double positive cells.
`CC(=O)Nc1ccc(S(=O)(=O)Nc2ccc(N3CCCCC3)cc2)cc1`: the differentiation response is 0% (inactive) and the double positive cells was 0%.

As to `Cc1cc(NC(=O)CSc2nc(C(C)C)nc3sc4c(c23)CCC(C)C4)no1` (centres undefined), the differentiation response is 1.5% (inactive) and the double positive cells came out at 1.25%.

As to `CNc1nc(=O)n(C2CCCO2)cc1C` (centres undefined), the differentiation response is 2.7% (inactive) and the double positive cells was found to be 1.3%.

On to `CCCC(=O)Nc1c(O)c2ccccc2[nH]c1=O`, for which the differentiation response was 1.45% (inactive) and the double positive cells was found to be 1.1%.

Regarding `O[C@H]1CN(Cc2cccs2)[C@@H](c2ccc(Cl)cc2)C[C@@H]1n1cc(C2CC2)nn1`, the differentiation response was 1.4% (inactive) and the double positive cells turned out to be 1.1%.

For the compound `Cc1c(C(=O)OCC(=O)N(CCC#N)c2ccccc2)oc2c1ccc1ccccc12`, the differentiation response was 0% (inactive) and the double positive cells is 0%.

For the compound `N#CC1=C(N)Oc2c(sc3ccccc23)C1c1ccco1` (centres undefined), the differentiation response is 50% (inactive) and the double positive cells came to 25%.

On to `COc1ccccc1CNC(=O)c1cc(-c2cc(Cl)ccc2C)n[nH]1`, for which the differentiation response was 0.15% (inactive) and the double positive cells stood at 0%.

With `Cc1ccc(Nc2cc(C)nc3c(C)ccc([N+](=O)[O-])c23)cc1`, the differentiation response was 11.4% (inactive) and the double positive cells was 0.55%.

In the case of `O=C(Nc1cccc(-c2nc3ncccc3o2)c1)c1ccco1`, the differentiation response was 1% (inactive) and the double positive cells was 0.45%.

In the case of `Cc1nn(-c2cc(Cl)ccc2N)c(=O)c2ccccc12`, the differentiation response is 1.3% (inactive) and the double positive cells is 1%.

Consider `CNC[C@H]1Oc2c(NC(=O)C3CCCCC3)cccc2C(=O)N([C@H](C)CO)C[C@@H]1C`, for which the differentiation response was 4.4% (inactive) and the double positive cells turned out to be 3.95%.

With `C=CCNc1nnc(SCC(=O)N2CCCCC2)c2ccccc12`, the differentiation response is 2.2% (inactive) and the double positive cells was found to be 1.55%.

Turning to `CC1CCCC(NC(=O)CN2CCN(Cc3ccc(Cl)cc3)C2=O)C1C` (centres undefined), the differentiation response is 4.75% (inactive) and the double positive cells was 2.6%.

Consider `O=C(CCCN1C(=O)CCC1=O)Nc1ccc(Cl)c(C(F)(F)F)c1`, for which the differentiation response was 1.55% (inactive) and the double positive cells worked out at 1.1%.

As to `Cc1cc(C)c(S(=O)(=O)NCC2CCC(C(=O)NCc3ccc4c(c3)OCO4)CC2)c(C)c1` (centres undefined), the differentiation response was 3.7% (inactive) and the double positive cells came out at 1.35%.

For the compound `O=C(CN(c1ccccc1)S(=O)(=O)c1ccc(Cl)cc1)Nc1ccccc1C(=O)N1CCCC1`, the differentiation response is 2.2% (inactive) and the double positive cells was found to be 1.4%.

For `CCCCSc1nc2c(c(=O)n1CC)SC(C)C2` (centres undefined), the differentiation response was 1.7% (inactive) and the double positive cells stood at 0.9%.

As to `CC(=O)N1c2ccc(S(=O)(=O)N3CCCC(C(=O)Nc4cccc(F)c4)C3)cc2CC1C` (centres undefined), the differentiation response is 1.45% (inactive) and the double positive cells is 0.95%.

Turning to `Cc1cccc(OCC(O)CN2CCN(CCN3C(=O)c4cccc5cccc(c45)C3=O)CC2)c1C` (centres undefined), the differentiation response was 0.25% (inactive) and the double positive cells came out at 0%.

Take `O=c1oc2ccccc2cc1-c1csc(Nc2ccc(O)cc2)n1`: the differentiation response is 27.4% (inactive) and the double positive cells is 12.5%.

Turning to `CCC1CCCCN1CCCNC(=O)Cn1nc(-c2ccccc2)ccc1=O` (centres undefined), the differentiation response was 3.1% (inactive) and the double positive cells was determined as 2.25%.

Consider `CCOC(=O)C(C(=O)OCC)C(C#N)c1ccccc1` (centres undefined), for which the differentiation response is 1% (inactive) and the double positive cells worked out at 0.7%.

Turning to `CCN(CC)C(=O)CSC(Nc1cccc(F)c1)=C(C#N)C#N`, the differentiation response is 13.7% (inactive) and the double positive cells is 0.9%.

On to `CCOc1ccc(C(=O)Nc2ccc(S(=O)(=O)NCC3CCCO3)cc2)cc1OCC` (centres undefined), for which the differentiation response was 1.5% (inactive) and the double positive cells was 1.2%.

Consider `CCc1c(C)sc(NC(=O)c2cccs2)c1C(N)=O`, for which the differentiation response is 7.25% (inactive) and the double positive cells is 5.9%.

For `N#C/C(=C/c1ccc(N2CCCCC2)o1)C(=O)NCCc1c[nH]c2ccccc12`, the differentiation response was 78.8% (inactive) and the double positive cells was determined as 5.25%.

As for `O=C(NCC1CCCCC1)NCC1CCCCC1`, the differentiation response was 0.8% (inactive) and the double positive cells was determined as 0.5%.

Turning to `COc1cccc(NC(=S)NCc2ccccn2)c1`, the differentiation response is 1.3% (inactive) and the double positive cells amounted to 1.3%.

`COc1cccc(NC(=O)[C@H](Cc2c[nH]c3ccccc23)NC(=O)[C@@H]2Cc3ccccc3CN2)c1`: the differentiation response is 5% (active) and the double positive cells worked out at 4.8%.

Turning to `Nc1nc(Nc2ccccc2F)nc(NC2CCCCC2)c1[N+](=O)[O-]`, the differentiation response is 51.1% (inactive) and the double positive cells amounted to 25%.

Take `Cc1cccc(C)c1NC(=O)CCS(=O)(=O)c1cccc2nsnc12`: the differentiation response was 2% (inactive) and the double positive cells was found to be 1.5%.

Consider `Cn1c(CNC(=O)c2ccccc2F)nnc1SCc1ccc(F)cc1`, for which the differentiation response is 2.7% (inactive) and the double positive cells was determined as 1.1%.

Consider `O=C(Nc1ccccc1N1CCN(c2ccccc2)CC1)c1cccc(F)c1`, for which the differentiation response was 0.9% (inactive) and the double positive cells is 0.65%.

For `CN(C(=O)c1cccc([N+](=O)[O-])c1)c1ccccc1C(=O)NCc1ccccc1`, the differentiation response is 1.65% (inactive) and the double positive cells came to 1.35%.

On to `CCOC(=O)c1c(-c2ccc(C)cc2)csc1/N=C(\C)C1=C(O)c2ccccc2C1=O`, for which the differentiation response was 12.2% (inactive) and the double positive cells amounted to 3.3%.

Consider `CC(C)C(=O)N1CCN(c2nc(-c3ccccc3)c3c(c2C#N)CC(C)(C)OC3)CC1`, for which the differentiation response was 1.8% (inactive) and the double positive cells was found to be 1.6%.

Take `Cc1ccc(C)c(S(=O)(=O)N2CCN(c3ncnc4sccc34)CC2)c1`: the differentiation response is 5.55% (inactive) and the double positive cells is 0%.

As for `COc1ccc(C(C(=O)NCc2ccccc2)n2c(=O)c(-c3ccccc3)nc3ccccc32)cc1` (centres undefined), the differentiation response was 29.1% (inactive) and the double positive cells is 12.2%.

As for `COc1ccc2nc(N3CCN(C(=O)c4ccc([N+](=O)[O-])o4)CC3)sc2c1`, the differentiation response is 3.05% (inactive) and the double positive cells is 0%.

Take `COc1ccc(-c2ccc(OC(=O)NC3CCS(=O)(=O)C3)cc2)cc1` (centres undefined): the differentiation response is 2.2% (inactive) and the double positive cells came to 0.5%.

As to `O=C(CN1C(=O)NC(Cc2c[nH]c3ccccc23)C1=O)Nc1ccccc1C(F)(F)F` (centres undefined), the differentiation response is 1.7% (inactive) and the double positive cells came out at 1.2%.

On to `COc1cc(/C=C(\C#N)c2nc3ccccc3[nH]2)ccc1O`, for which the differentiation response is 20.1% (inactive) and the double positive cells is 1.25%.

Consider `Cc1nc(C)c(-c2nnc(-c3cccc(S(=O)(=O)N(C)C)c3)o2)cc1C(=O)NN`, for which the differentiation response is 4.1% (inactive) and the double positive cells is 1.3%.

On to `Cc1ccc(C(=O)NC2CCCC(C)C2C)cc1S(=O)(=O)N1CCCCC1` (centres undefined), for which the differentiation response was 4.6% (inactive) and the double positive cells is 3.95%.

Turning to `COc1ccccc1NC(=O)c1cc(Cl)nnc1Cl`, the differentiation response is 0% (inactive) and the double positive cells came to 0%.

In the case of `O=C(CN1CCN(C2CCCCC2)CC1)Nc1ccccc1N1CCCCC1`, the differentiation response was 1.2% (inactive) and the double positive cells was determined as 0.65%.

In the case of `Clc1ccc(-c2nnc(SCc3nc4ccccc4s3)o2)cc1`, the differentiation response was 1.05% (inactive) and the double positive cells turned out to be 1%.

For the compound `CC1=C(C(N)=O)C(c2ccc3c(c2)OCO3)n2nc(-c3cccc(C)c3)nc2N1` (centres undefined), the differentiation response was 4.8% (inactive) and the double positive cells came out at 5.05%.

Turning to `CCN(CC)c1ccc(/C=N/NC(=O)CNC(=O)c2cccs2)cc1`, the differentiation response is 1.55% (inactive) and the double positive cells was found to be 1.15%.

Consider `Cc1ccc2c(c1)c1ncn(Cc3ccc(F)cc3)c(=O)c1n2C`, for which the differentiation response is 2% (inactive) and the double positive cells came out at 0.8%.

For `CCOC(=O)CC(=O)CSc1nc(-c2ccccc2)cc(-c2ccc(Cl)cc2)c1C#N`, the differentiation response is 1.35% (inactive) and the double positive cells stood at 1.15%.

Source of the values: PubChem BioAssay AID651706 (NMMLSC, 2012).
